# Bioassay records as filed in PubChem.
# Only some compounds are listed: those with a hit (about 17% of all), similar ones and a draw of the others.
# HepG2 viability: HepG2 cytotoxicity, counter-screen for TGF-b inhibitors. hit rate 0.76% among 410,000. Potency, µM (doses to about 46.1 µM), most hits filed as cytotoxic. HepG2 CAGA-GFP viability, ATP luminescence, 18 h
#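 HepG2 CAGA-GFP cells (1000/well, DMEM with 1% FBS) received compound, then TGF-beta at 500 pg/mL final, and were incubated 18 hours at 37 degrees C. Viability was read by CellTiter-Glo luminescence. Media-only wells were set as complete cell-killing and DMSO as no toxicity.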
# TDP1 cell noCPT: qHTS for Inhibitors of human tyrosyl-DNA phosphodiesterase 1 (TDP1): qHTS in cells in absence of CPT; DT40 Tdp1-/- hTDP1 cells, no CPT, ATP luminescence, 48 h; Potency, µM (doses to about 46.2 µM), hits mostly inhibitors; hit rate 15% among 420,000; note: nearly all actives have a fitted effect of over 55% in size
#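 Seeded 400 DT40-hTDP1 cells/well (vehicle DMSO, no 20 nM CPT); pinned compounds; ≥48 hr at 37 °C; CellTiter-Glo luminescence as viability measure.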
# S2 tox: viability counter-screen for ATXN expression inhibitors. Potency, µM (highest dose often 56.7 µM), actives largely listed as cytotoxic. hit rate 0.49% among 400,000. S2 cells (HEK-293 line with an ATXN2-luciferase reporter) viability, CellTiter-Fluor protease fluorescence, 24 h; note: nearly all actives have a fitted effect of over 40% in size
# TGFb inhibitor: TGF-b pathway inhibition; HepG2 CAGA-GFP TGF-b/SMAD3 reporter, GFP fluorescence, 18 h; TGF-beta stimulated, 500 pg/mL final; Potency, µM (series often up to 46.1 µM), actives largely listed as inhibitors; hit rate 1.2% among 410,000; note: nearly all actives have a fitted effect of over 65% in size
#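 Cell-based qHTS in HEPG2 carrying a CAGA-GFP Smad reporter; compounds added before 500 pg/mL final TGF-beta, 18 h incubation at 37 degrees C, GFP fluorescence quantified per cell by imaging cytometry.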
# TDP1 cell CPT: growth inhibition of DT40 Tdp1-/-;hTDP1 cells with camptothecin (screen for TDP1 inhibitors). chicken DT40 Tdp1-/-;hTDP1 cells + 20 nM CPT, ATP luminescence, 48 h. Potency, µM (titrated, usually from 46.2 µM), most hits filed as inhibitors. hit rate 12% among 420,000. AID 686979; note: nearly all actives have a fitted effect of over 55% in size
#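 Cell growth measured by CellTiter-Glo luminescence after a minimum 48 h, 37 C compound exposure with 20 nM CPT in Tdp1-knockout DT40 cells stably expressing hTDP1, seeded 400/well; qHTS titration format.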
# ATXN2 expr inh: ATXN2 expression inhibition. Potency, µM (highest dose often 57 µM), actives largely listed as inhibitors. AID 1745845. HEK-293 ATXN2-luciferase reporter, luminescence, 24 h. hit rate 0.72% among 360,000; note: nearly all actives have a fitted effect of over 55% in size
#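 qHTS (up to 57 uM final) was run with 24 h compound exposure of reporter cells at 37 °C. Each well was multiplexed: SteadyGlo luminescence measured ATXN2-luciferase expression after a fluorogenic Gly-Phe-AFC viability readout (25 uM final).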
# Hits are given with their value; i = inactive; ? = inconclusive; nt = no result given. Calls come from the whole dose curve; as a rule, active = well fitted curve in the direction sought with a large enough effect; inconclusive = small, poorly fitted or top-dose-only effect, or another doubt; inactive = no such curve, though single readings can be large; an effect the other way counts as inactive or inconclusive.
SMILES,HepG2 viability,TDP1 cell noCPT,S2 tox,TGFb inhibitor,TDP1 cell CPT,ATXN2 expr inh
C[C@]12CC[C@H](O)C[C@H]1CC[C@@H]1[C@@H]2CC[C@]2(C)[C@@H](c3ccc(=O)oc3)C[C@H]3O[C@]132,nt,15µM,nt,nt,?,nt
O=C(c1cc2cc(F)ccc2[nH]1)N1CCC2(CC1)OCCO2,i,?,i,i,?,nt
c1cnc(N2CC3(CCNCC3)C2)nc1,nt,i,nt,nt,i,nt
CC(N)Cc1cn(Cc2ccccc2)c2ccccc12 (configuration not stated),i,21µM,?,?,?,i
CCOC(=O)C1(CCc2ccccc2)CCN(C(C)CSC)CC1 (configuration not stated),i,?,i,i,?,i
Cc1ccc(-c2cn3c(=S)[nH]nc3s2)cc1,i,?,i,i,i,i
CCOP(=O)(OCC)c1nc(-c2ccccc2)oc1NCc1ccccc1,i,?,i,i,?,i
CN(C)CCNC(=O)c1cccn(Cc2cccc(C(F)(F)F)c2)c1=O,i,?,i,?,23µM,i
CSCCC(c1nnnn1C1CCCC1)N1CCC(n2c(=O)[nH]c3ccccc32)CC1 (configuration not stated),i,23µM,i,i,?,i
COC(=O)C1=C(c2ccc(C(C)=O)cc2)C[C@@H]2CC[C@H]1N2C(=O)NCC1CC1,i,i,i,i,i,i
CCOP(=O)(OCC)C(O)c1ccccc1 (configuration not stated),i,i,i,i,i,i
Cc1c(Cl)cccc1NC(=O)CN1C(=O)C(C)N=C(c2ccccc2)c2ccccc21 (configuration not stated),i,23µM,?,i,i,i
O=c1c2ccccc2nc(-c2ccccc2)n1-c1ccncc1,i,i,nt,i,?,nt
C[C@]12CC[C@H](O)C[C@H]1CCC1C2CC[C@]2(C)[C@@H](c3ccc(=O)oc3)C[C@H]3O[C@]132 (some centres not stated),6.3µM,?,nt,7.9µM,?,nt
Cc1cccc(OP(N)(=O)Oc2cccc(C)c2)c1,i,?,nt,i,i,i
CCOC(=O)[C@H](CCc1ccccc1)N[C@@H](C)C(=O)N1Cc2cc(OC)c(OC)cc2C[C@H]1C(=O)O,nt,?,i,nt,?,i
c1ccc(C2(N3CCCC3)CCCCC2)cc1,nt,19µM,nt,nt,?,nt
CCCC/C(C)=C/[C@@H](NP(=O)(c1ccccc1)c1ccccc1)c1ccccc1,i,16µM,?,?,?,?
COC(=O)C1=C(c2ccc(-c3ccccc3)c(F)c2)C[C@@H]2CC[C@H]1N2C(=O)NC1Cc2ccccc2C1,i,?,i,i,?,i
Cc1ccc(NC(=O)c2cc(S(=O)(=O)N3CCOCC3)c(Cl)cc2Cl)cc1,i,18µM,?,?,?,?
Cc1c(CCC(=O)N2CCCCC2)c(=O)oc2cc3occ(C(C)(C)C)c3cc12,i,12µM,nt,i,12µM,nt
Cc1ccccc1C(=O)Nc1cc(-c2ccc(Cl)cc2)nn1-c1ccccc1,i,?,?,i,?,i
CC1CCC2[C@@H](C)C(=O)OC3O[C@]4(C)CCC1C32OO4 (some centres not stated),i,7.3µM,?,i,?,i
COc1ccc(-n2c(-c3ccccc3F)nc3ccccc3c2=O)cc1,i,21µM,i,i,?,nt
CCOP(=O)(c1ccccc1)c1nc(-c2ccc(F)cc2)oc1N1CCCCC1 (configuration not stated),i,21µM,i,i,13µM,i
SMILES,HepG2 viability,TDP1 cell noCPT,S2 tox,TGFb inhibitor,TDP1 cell CPT,ATXN2 expr inh
O=c1c2ccccc2nc(Cc2ccccc2)n1-c1cccc(O)c1,i,21µM,?,?,15µM,i
COCCNC(=O)N1[C@H]2CC[C@@H]1C(C(=O)OC)=C(c1ccc(-c3ccccc3)c(F)c1)C2,i,1.8µM,?,?,1.8µM,?
CCC(Oc1ccccc1OC)C(=O)Nc1ccc2c(c1)OCCO2 (configuration not stated),i,i,?,i,i,i
CN1CCc2nc(SCc3cccc(Br)c3)c(C#N)cc2C1,i,18µM,i,i,?,i
CCCOc1ccc(C(=O)Nc2ccc(-c3cc4ccccc4oc3=O)c(C)c2)cc1,i,5.2µM,?,i,10µM,?
Cc1cscn1,i,?,i,i,i,i
COc1cc(Cl)c(C)cc1NC(=O)CCCn1c(=O)oc2ccccc21,i,?,i,i,i,i
CCn1c(C)[n+](CC(O)COCC2CC=CCC2)c2ccccc21 (configuration not stated),i,23µM,i,i,21µM,i
O=c1[nH]c2ccccc2n1C1CCN(C(c2nnnn2C2CCCCC2)C2CC2)CC1 (configuration not stated),i,15µM,?,?,?,i
COc1cc(OC)c2c(c1)OC(c1ccc(OC)c(OC)c1)C(O)C2 (configuration not stated),nt,i,nt,nt,i,nt
COC(=O)C1=C(c2ccc(-c3ccccc3)c(F)c2)C[C@@H]2CC[C@H]1N2C(=O)NCCOc1ccccc1,i,21µM,?,?,21µM,i
Cc1c(CCN)ccc2c1[nH]c1ccccc12,i,29µM,i,i,?,nt
Nc1ccc(S(=O)(=O)NCc2ccccc2)cc1,nt,?,i,nt,i,i
Nc1c(Cl)cc([N+](=O)[O-])cc1Cl,i,i,i,i,i,i
